Laboratory results as given in PubChem BioAssay (NCATS).
Results filed as inconclusive are left out. Where a call stands in place of a potency, no number is given. Active and inactive are the calls of the source. Calls follow the shape of the dose curve; as a rule, active = well fitted cell-killing curve with a large enough effect; inconclusive = small, poorly fitted or top-dose-only effect; inactive = flat fitted curve, though single readings scatter.

assay: Quantitative highthroughput screen to assess conditional lethalithy of P12 Ichikawa cells grown in Human Plasma-Like Medium with dialyzed fetal bovine serum (HPLM+ds) (AID 1963879); details: ATP luminescence, 48 h; Potency: viability; series mostly up to 45.8 µM; also: nearly all actives have a fitted effect of over 35% in size
Excerpt: Assay Provider: Jason Cantor Ph.D.
Department of Biochemistry
University of Wisconsin-Madison, Madison, WI, USA
Chemical screening studies have identified drug sensitivities across hundreds of cancer cell lines but most putative therapeutics fail to translate. Discovery and development of drug candidates in models that more accurately reflect nutrient levels in human blood is a major challenge. Here we performed high-throughput screens in conventional versus Human Plasma-Like Medium (HPLM) to identify compounds that were "missed" when screening using the artificial culture condition. Sets of conditional anticancer compounds spanned phases of clinical development and included non-oncology drugs were assessed. […] We also traced conditional phenotypes for several chemotherapeutics to availability of HPLM-specific metabolites and confirmed others for compounds whose reported targets are encoded by nonessential genes. Our findings establish generalizable strategies for exploiting conditional lethality in HPLM to reveal therapeutic candidates and mechanisms of action in cancer cells.
Described herein are the results of each viability screens against three cell lines: NOMO1 (an acute myeloid leukemia cell line); P12-Ichikawa (a T-cell acute lymphoblastic leukemia); and SEM (a B-cell ALL). Each assay was screened using 3 different cell culture media: homemade human plasma-Like medium with 10% dialyzed fetal bovine serum (HPLM+ds); RPMI1640 with 10% untreated FBS and 5mM glucose (RPMI+s); and RPMI1640 with 10% dialyzed fetal bovine serum and 5 mM glucose (RPMI+ds).
PROTOCOL TABLE (as described by Inglese J, Shamu CE and Guy RK. 2007)
SEQUENCE No. (e.g., 1, 2, 3, etc.); […] (e.g., Cells, Incubation, Reagent, etc.); VALUE and DESCRIPTION.
1; Cells; 5 uL; white, solid bottom 1536-well Greiner assay plate.
2; Compounds; 23 nL; Kalypsis pin tool (Wako USA) equipped with a 1536-well pin head to transfer to the assay plates.
3; Incubation; 48 hours; 37C incubation.
4; Reagent; 3 uL; CellTiter Glo (Promega).
5; Incubation; 5 min, room temperature
6; Detection; Luminescence, Viewlux PerkinElmer.
NOTES (numbers refer to Sequence numbers above)
1. Briefly, 5 ul of cell reagent was dispensed using a Multidrop Combi Dispenser. The NOMO1 and SEM cells were plated at 500 cells/well and the P12-Ichikawa line at 1000 cells/well.
2. After seeding the cells, 23 nL of MIPE 4.1 library compounds (in DMSO) were added to each plate using a Kalypsys 1536 Pintool dispenser. Bortezomib at final concentration of […] and DMSO were added to each plate as positive and negative controls respectively. For each screen, MIPE 4.1 compounds were added over an eleven-point concentration range […] in 3-fold dilutions.
3. Each plate was covered with a stainless steel gasketed lid to prevent evaporation and incubated for 48 hour at 37C, 95% relative humidity, and 5% CO2.
4-5. Three microliter CellTilter-GloTM luminescent substrate mix (Promega) reagent was added to the assay plate and incubated at room temperature for 5 min.
6. The luminescence signal was measured using a ViewLux (PerkinElmer) multiplate reader with a 2 second exposure time per plate. Data for each compound were normalized as percent viability such that measurements for DMSO and the empty well controls in each plate were defined as 100% and 0%, respectively.
Potency is read from the fitted curve at half-maximal effect.

SMILES	Potency
O=P1(N(CCCl)CCCl)NCCCO1 (stereo not given)	10.5 µM (active)
COc1ccc(C(CN(C)C)C2(O)CCCCC2)cc1 (stereo not given)	inactive
Cn1c(CCCC(=O)O)nc2cc(N(CCCl)CCCl)ccc21	inactive
C[C@H]1CCCC=CC2C[C@H](O)C[C@@H]2[C@H](O)C=CC(=O)O1 (stereo not given in full)	0.0372 µM (active)
CC1=C2C[C@@H]3[C@@H](CC=C4C[C@@H](O)CC[C@@]43C)[C@@H]2CC[C@]12O[C@H]1C[C@H](C)CN[C@H]1[C@H]2C	inactive
Cc1cccc(C)c1NC(=O)CN1CCCC1=O	inactive
O=C(Oc1ccc([N+](=O)[O-])cc1)N1CCN(Cc2cccc(Oc3ccccc3)c2)CC1	inactive
CN1CCN(c2ccc([N+](=O)[O-])c3no[n+]([O-])c23)CC1	inactive
COc1ccc(CC2NCCc3cc(OC)c(OC)cc32)cc1OC (stereo not given)	inactive
c1ccc(CCCN2CCN(CCOC(c3ccccc3)c3ccccc3)CC2)cc1	inactive
CC(N[C@H]1C[C@H]1c1ccccc1)c1ccc2c(c1)OCCO2 (stereo not given in full)	inactive
C[C@]12COC(=O)C[C@@H]1CC[C@@H]1[C@H]2CC[C@@]2(C)[C@H]1CC[C@]2(C)O	inactive
O=C1CCC[C@@H]2[C@H]3CCCN4CCC[C@@H](CN12)[C@@H]34	inactive
O=C(N[C@@H](COc1ccc2[nH]c(=O)[nH]c2c1)c1ccccc1)c1cccn(Cc2ccc(F)c(F)c2)c1=O	5.26 µM (active)
CC(=O)Nc1ccc(OC[C@](C)(O)C(=O)Nc2ccc([N+](=O)[O-])c(C(F)(F)F)c2)cc1	inactive
CC(C)c1cccc(C(C)C)c1O	inactive
Cc1c(C(=O)Nc2cccc(C(F)(F)F)c2)cc(-c2ccccc2)n1CCCN1CCOCC1	inactive
CC(=Cc1csc(C)n1)[C@@H]1C[C@H]2O[C@@H]2CCC[C@H](C)[C@@H](O)[C@@H](C)C(=O)C(C)(C)[C@@H](O)CC(=O)O1	inactive
O=C1C=CC[C@@H]2[C@H]3CCCN4CCC[C@@H](CN12)[C@@H]34	inactive
CN1CCN(C(=O)O[C@H]2c3nccnc3C(=O)N2c2ccc(Cl)cn2)CC1	inactive

SMILES	Potency
COc1ccc2c(c[n+](C)c3c4cc5c(cc4ccc23)OCO5)c1OC	16.6 µM (active)
CN1C(=O)CCS(=O)(=O)C1c1ccc(Cl)cc1 (stereo not given)	inactive
CCCCCC[C@H]1C(=O)O[C@H](C)[C@H](NC(=O)c2cccc(NC=O)c2O)C(=O)O[C@@H](C)[C@@H]1OC(=O)CC(C)C	1.66 µM (active)
C[C@]12CC[C@@H]3[C@@H](CCC4=CC(=O)CC[C@@H]43)[C@@H]1CC[C@@H]2OC(=O)CCc1ccccc1	inactive
CC(C)(C)[C@]1(O)C[C@@H]2OC(=O)C[C@@]23C(=O)O[C@@H]2OC(=O)[C@H](O)C213 (stereo not given in full)	inactive
CN[C@@H]1Cc2cccc3[nH]c(=O)n(c23)C1	inactive
C[C@]12CC[C@H]3[C@@H](CCC4=CC(=O)CC[C@@]43C)[C@H]1CC[C@H]2O	inactive
C[C@]12CCC(=O)C(O)=C1CC[C@@H]1[C@H]3CCC(=O)[C@@]3(C)CC[C@@H]12	inactive
C[C@]12Cc3cn[nH]c3C[C@@H]1CC[C@@H]1[C@H]2CC[C@@]2(C)[C@H]1CC[C@]2(C)O	inactive
NCC1(CC(=O)O)CCCCC1	inactive
COC1(CS(=O)c2ccccc2)CCN(CCc2c[nH]c3ccc(F)cc23)CC1 (stereo not given)	inactive
CC(C)[C@H]1C(=O)N[C@H](CO)Cc2c[nH]c3cccc(c23)N1C	inactive
O=S(=O)(F)Cc1ccccc1	inactive
O=C(Oc1ccc([N+](=O)[O-])cc1)N1CCC(C(O)(c2ccc3c(c2)OCO3)c2ccc3c(c2)OCO3)CC1	14.8 µM (active)
O=C(O)c1nn(Cc2ccc(Cl)cc2Cl)c2ccccc12	inactive
C=C[C@@H]1CN2CCC1C[C@@H]2[C@@H](O)c1ccnc2ccccc12 (stereo not given in full)	inactive
C#CC1(O)CCC2C3CCC4=CC(=O)CCC4(C)C3CCC21C (stereo not given)	inactive
CCOC(=O)c1cncn1[C@H](C)c1ccccc1	inactive
C[C@@H]1[C@H](O)[C@@H](C)C=CC=CCCC=CC=CC=CC=C[C@H](O[C@H]2O[C@@H](C)[C@H](O)[C@@H](N)[C@@H]2O)CC2O[C@](O)(C[C@@H](O)[C@H](O)CC[C@@H](O)C[C@@H](O)C[C@@H](O)CC(=O)O[C@H]1C)C[C@H](O)[C@H]2C(=O)O	inactive
CC1=C(O)C(=O)C=C2C1=CC=C1[C@@]2(C)CC[C@@]2(C)[C@@H]3C[C@](C)(C(=O)O)CC[C@]3(C)CC[C@]12C	5.9 µM (active)
